Assay results reported in PubChem BioAssay (NCI).
Values joined by “and” are separate entries in the source; they are usually repeats but may differ in a detail not shown here. Identical values can stand only once. This is part of a sample that, as a whole, favours compounds with a hit. Of some 79,000 tested, about 15% had one in any assay. Active and inactive are the calls of the source. Rule as the data show it: active = growth inhibition above about 70%; inactive = the rest.

How the values were obtained:
[1] = NCI Yeast Anticancer Drug Screen. Data for the rad50 strain (AID 155);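 also: 0% = growth of vehicle-only cultures of the same strain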; settings: S. cerevisiae rad50 strain growth inhibition, hits give high values; at 50.0 µM unless noted
In short: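 Vehicle-treated cultures provide the reference for the growth inhibition reported for compound-exposed, repair-deficient yeast.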

[2] = NCI Yeast Anticancer Drug Screen. Data for the mec2-1 strain (AID 157); settings: S. cerevisiae mec2-1 strain, hits give high values; at 50.0 µM unless noted
In short: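 Growth inhibition is read against vehicle-treated controls after compound exposure of the mec2-1 yeast strain, which is defective in DNA damage repair or cell cycle control.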

[3] = NCI Yeast Anticancer Drug Screen. Data for the sgs1 mgt1 strain (AID 161);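 also: 0% = growth of cultures given vehicle only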; settings: S. cerevisiae sgs1 mgt1 strain, hits give high values; at 50.0 µM unless noted
In short: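 Percent growth inhibition was derived by comparing compound-exposed mutant yeast with vehicle-exposed cultures. The strain carries alterations in DNA damage repair.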

[4] = NCI Yeast Anticancer Drug Screen. Data for the cln2 rad14 strain (AID 165);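 also: 0% = growth equal to vehicle treated cultures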; settings: S. cerevisiae cln2 rad14 strain, hits give high values; at 50.0 µM unless noted
In short: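 Growth inhibition, relative to vehicle-treated controls, is the read-out. The test organism is a yeast strain with defined genetic alterations, cln2 rad14.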

[5] = NCI Yeast Anticancer Drug Screen. Data for the bub3 strain (AID 167); settings: S. cerevisiae bub3 mutant strain, hits give high values; at 50.0 µM unless noted
In short: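 Mutant yeast screening strain plus compound; vehicle-treated cultures serve as the 0% inhibition reference.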

[6] = NCI Yeast Anticancer Drug Screen. Data for the mlh1 rad18 strain (AID 175); settings: S. cerevisiae mlh1 rad18 strain growth inhibition, hits give high values; at 50.0 µM unless noted
In short: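 Cells of a genetically altered yeast strain, deficient in DNA damage repair, were treated with compound. Their growth was then compared with that of vehicle-treated cultures to give inhibition.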

Measured: growth inhibition

CN(C(=O)Nc1ccccc1)c1ccc(O)cc1
inactive: [1] 19.4% | [2] -8.55% | [3] -16.4% | [4] -11.9% | [5] -11.9% | [6] 12.7%

O=C(Nc1ccc(Br)c2ccccc12)c1ccc2ccccc2c1O
inactive: [1] -0.05% | [2] -2.1% | [3] -26.1% | [4] -11.2% | [5] -37.5% | [6] -78.8%

CCCCCCCCCOc1ccc(C=Nc2ccc(C)cc2)cc1
inactive: [1] -4.3% | [2] 7.8% | [3] -2.55% | [4] -18.9% | [5] -10.9% | [6] -4.65%

OC[C@H]1N[C@H](CO)[C@@H](O)[C@H]1O
inactive: [1] 1.7% | [2] -10.2% | [3] 4.35% | [4] 16.8% | [5] -15.6% | [6] 10.2%

O=C(CC(=O)C(F)(F)F)c1ccccc1.O=C(CC(=O)C(F)(F)F)c1ccccc1.[Mn]
inactive: [1] -1.85% | [2] -0.35% | [3] 19.2% | [4] -13.7% | [5] 3.6% | [6] 18.5%

Nc1cccc(B(O)O)c1
inactive: [1] -16.6% | [2] -65% | [3] -34.3% | [4] -5.75% | [5] -29.6% | [6] -15.8%

CSC(=NC(=O)c1ccccc1)SCCSC(=NC(=O)c1ccccc1)SC
inactive: [1] 6.45% | [2] -7.35% | [3] 2.8% | [4] 33.6% | [5] -3.65% | [6] 6.35%

N#Cc1ccc(-c2ccc(C#N)cc2)cc1
inactive: [1] -19.4% | [2] -23.3% | [3] -14.1% | [4] 9.05% | [5] -20.1% | [6] 7.05%

Cc1ccc([N+](=O)[O-])cc1NC(=O)Sc1ccc(C(C)(C)C)cc1C
inactive: [1] 5.2% | [2] 6.9% | [3] 4.65% | [4] -11.4% | [5] 3.4% | [6] 8.8%

O=C(c1ccccc1)C(F)S(=O)(=O)O (stereo not given)
inactive: [1] -5.7% | [2] -7.75% | [3] -9.05% | [4] -25.8% | [5] 6.2% | [6] 16.9%

CC1=NN(C(=O)c2ccc(Cl)cc2)C(=O)/C1=C/c1cccc([N+](=O)[O-])c1
inactive: [1] -16.7% | [2] -26.2% | [3] -44.9% | [4] -10.6% | [5] -15.9% | [6] -28.4%

O=c1ccc2ccc3[nH]onc3c2c1
inactive: [1] 10.2% | [2] -12.6% | [3] -5.85% | [4] -48.8% | [5] -26.4% | [6] -2.2%

CO/N=C1/OC(=O)OCC1(c1ccccc1)c1ccccc1
inactive: [1] 5.45% | [2] -3.4% | [3] 2.7% | [4] 11.1% | [5] 6.3% | [6] -3.3%

O=c1oc2ccccc2cc1O
inactive: [1] -12.2% | [2] -4.5% | [3] -6% | [4] -28.9% | [5] -18.3% | [6] 27.1%

c1ccc2c(c1)ccc1c[n+]3ccccc3cc12
inactive: [1] 26.6% | [2] 23.1% | [3] 22.2% | [4] 44.5% | [5] 9.25% | [6] 61.9%

C#CCOC(=O)c1ccccc1
inactive: [1] 1.15% | [2] -5.15% | [3] 0.6% | [4] -24.2% | [5] 3.5% | [6] 0%

COCN1C(=N)C(C(=O)OC(C)(C)C)=C2C=C(O)C=CC21C (stereo not given)
inactive: [1] -4.5% | [2] 14.7% | [3] -23.4% | [4] 9.1% | [5] 22.2% | [6] 2.55%

CC/C=C/C(=O)CC(O)(C(F)(F)F)C(F)(F)F
inactive: [1] -30.9% | [2] 9.1% | [3] 12.5% | [4] -20.9% | [5] -29.8% | [6] -20.8%

O=S(=O)(O)c1ccc(N=Nc2ccc(O)cc2)cc1
inactive: [1] -15.8% and 28.8% | [2] -27.9% and -10.4% | [3] -10.1% | [4] -53.9% | [5] 3.7% | [6] -17.4% and 8.65%

C=CCn1c(=O)c2ccccc2[n+]2c(C)c(C(=O)OCC)sc12
inactive: [1] -26.9% | [2] -16.2% | [3] -2.65% | [4] -14.5% | [5] 2.45% | [6] -19.6%

C[C@]12CCC(=O)C=C1CC[C@H]1[C@@H]3CC[C@](O)(C(=O)CO)[C@@]3(C)CC(=O)[C@@]12SC(N)=O
inactive: [1] -4.6% | [2] 6.55% | [3] 3.9% | [4] 20.8% | [5] 6.1% | [6] -15.7%

O=C1CN(c2cccc(Cl)c2)C(=O)CN1/N=C/c1ccco1
inactive: [1] 18.9% | [2] -14.5% | [3] 18% | [4] 12.7% | [5] 23.8% | [6] 22.1%

COC(=O)C(NC(=O)c1ccccc1)C(c1ccc(Cl)cc1)P(=O)(OC)OC (stereo not given)
inactive: [1] -19.6% | [2] -1% | [3] 12% | [4] 22.2% | [5] -7.85% | [6] -17.9%

Cc1cccc(C(=N)c2ccccc2Cc2cccc3ccccc23)c1C
inactive: [1] 51% | [2] 6.5% | [3] 66% | [4] 17.6% | [5] 68.5% | [6] 37.8%

COC(=O)c1[nH]c(=O)c2ccc([N+](=O)[O-])cc2c1O
inactive: [1] -15.7% | [2] 0.15% | [3] -14.9% | [4] 16.1% | [5] -6.05% | [6] -0.4%

COC(=O)[C@@H]1O[C@H]1c1ccccn1
inactive: [1] 7.9% | [2] 1.1% | [3] -7.95% | [4] -5.75% | [5] 8.95% | [6] 0.1%

COC1CCC2(C)C(CCC3C4CCC(OC(C)=O)C4(C)CCC32)O1 (stereo not given)
inactive: [1] 1.65% | [2] -9.55% | [3] -9.45% | [4] -6.7% | [5] -1.95% | [6] -14.8%

CCNC(=O)Nc1cccc(C)n1
inactive: [1] 14.9% | [2] 14.1% | [3] 22.8% | [4] 27.6% | [5] 4.4% | [6] 19.4%

C#CC(=O)CCC
inactive: [1] 26.6% | [2] -5.8% | [3] -4.7% | [4] -1.1% | [5] 32.5% | [6] 15.6%

C#CCC(C(=O)OC)N(CC)CC (stereo not given)
inactive: [1] 25.6% | [2] -21.9% | [3] 41.4% | [4] 0.55% | [5] 46.1% | [6] 33.7%

CCOc1ccc(/C=C/C(=O)c2sc(NNC(C)=O)nc2C)cc1
inactive: [1] 20.1% | [2] 25.1% | [3] -11.6% | [4] 12.7% | [5] 25.9% | [6] 22.4%

CN(C)c1ccc(/C=C2\C[N+](C)(C)C/C(=C\c3ccc(N(C)C)cc3)C2=O)cc1
inactive: [1] 6.9% | [2] 3.4% | [3] 9.35% | [4] -2.55% | [5] -3.45% | [6] 32.8%

CCOc1cc2c(cc1C(C)c1ccc(OC)c(C)c1)OCO2 (stereo not given)
active: [4] 74%
inactive: [1] 11.1% | [2] 5.6% | [3] -2.3% | [5] 26.2% | [6] 5.7%

CCOC(=O)c1ccc(N=C2S/C(=C\C(=S)Nc3ccccc3)N(c3ccccc3)C2=Nc2ccc(C(=O)OCC)cc2)cc1
inactive: [1] 14.3% | [2] 4.85% | [3] 12.4% | [4] 13.6% | [5] 19.2% | [6] 12.4%

O=C(CC1SC(=Nc2ccccc2Cl)NC1=O)Nc1ccc(Cl)cc1Cl (stereo not given)
inactive: [1] -9.8% | [2] -14.8% | [3] -15.9% | [4] 17.7% | [5] -6.55% | [6] 9.7%

O=C1NC(=O)C2(CCCC2)N1
inactive: [1] -9.4% | [2] 8.05% | [3] 2.8% | [4] -74% | [5] 7.45% | [6] -37.9%

COc1ccccc1/C=C1\SC(=S)NC1=O
inactive: [1] -44.6% | [2] -36.9% | [3] -38.2% | [4] -14.6% | [5] -17.8% | [6] -40.1%

Cc1cnc2ccccc2n1 (tested in a mixture with another compound)
inactive: [1] -1.5% | [2] 4.35% | [3] -5.25% | [4] 8% | [5] -2.1% | [6] 24.8%

CCOc1cc(C=O)c2c(ccc3ccc(OC)c(OC)c32)c1OC
inactive: [6] -11.8%
active: [1] 86.5% | [2] 90.8% | [3] 84.7% | [4] 83.5% | [5] 82.4%

O=C(/C=C/c1ccccc1)c1ccc(I)cc1
inactive: [1] 11.7% | [2] -1.25% | [3] 9.6% | [4] -8.2% | [5] 5.25% | [6] 1.5%
